One test deals with Albumin (Bos taurus) (UniProt P02769). Nature of the test: compounds binding labelled BSA control protein – biochemical, small-molecule microarray, Alexa647 label, 635/667 nm fluorescence, artefact control for SMM control protein annotation, profiling panel (AID 1118).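 Further: score merges 667 nm emission intensity and signal-to-noise per printed compound spot.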 The settings on record: BSA-A647 binding, fluorescence 635 nm, higher = more signal.
The nature of test [1]: probe aXIP binding to arrayed compounds – biochemical, NeuroSMM set, 635/667 nm fluorescence, primary screen (AID 1119).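 Further: probe is the protein aXip251-270 applied at 1 µg/mL to compound-printed slides; binding of probe to printed compounds measured as 667 nm fluorescence plus signal to noise.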 The settings on record: small-molecule microarray, higher = more signal, called active from +8 up or from −8 down.
Test [2] in a line: probe aNOTCH3 binding on compound microarray – biochemical, small-molecule microarray, 635/667 nm fluorescence, primary screen (AID 1120).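 Further: probe is a biotin-tagged antibody raised against NOTCH3 rather than NOTCH3 protein; score merges spot fluorescence near 667 nm with spot signal to noise.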 To be noted: higher = more signal.
Test [3] in a line: probe aNOTCH2 binding on compound microarray – biochemical, small-molecule microarray, 635/667 nm fluorescence, primary screen (AID 1121).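 Further: score merges feature fluorescence read at 667 nm with its signal to noise.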 To be noted: higher = more signal.
In test [4] the target is Carbonic anhydrase 2 (Homo sapiens) (UniProt P00918). Nature of the test: compounds binding carbonic anhydrase 2 – biochemical, small-molecule microarray, Alexa647-labelled CAII, profiling panel (AID 1122). The settings on record: CAII-A647 binding fluorescence, higher = more signal.
Test [5] can be described thus: COS7 lysate on small-molecule microarray, probe aHis, 635 nm (AID 1123).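 Further: z-score combines 667nm fluorescence intensity with signal-to-noise per printed compound spot.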 The settings on record: COS7 cell lysate, fluorescence, higher = more signal.
Test [6] is described as follows: probe aLAP1 signal on lysate-treated microarray – cell lysate, small-molecule microarray, COS7 lysate, primary screen (AID 1124).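 Further: lysate comes from COS7 cells expressing LAP1 and is applied at 0.3 µg/mL; score merges spot fluorescence near 667 nm with signal-to-noise over triplicate slides.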 To be noted: probe aLAP1, fluorescence, higher = more signal.
A further test relates to Sam68 (KHDRBS1). Nature of the test: compounds binding KHDRBS1 protein – biochemical, small-molecule microarray, 635 nm fluorescence, primary screen (AID 1125).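 Further: score merges 667 nm channel intensity with signal to noise over triplicate slides.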 The settings on record: higher = more signal.
Test [7] deals with Chordin-like protein 2 (CHRDL2). Put plainly: compounds binding chordin-like 2 – biochemical, small-molecule microarray, 635 nm fluorescence, primary screen (AID 1126).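 Further: printed compound slides probed with Chrdl2 protein at 4 µg/mL for 1 h at 4 C; score merges 667 nm emission intensity with signal to noise over three replicate slides.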 The settings on record: fluorescence 635 nm, higher = more signal.
The target of test [8] is Concanavalin-A (Canavalia ensiformis) (UniProt P02866). Put plainly: compounds binding concanavalin A lectin – biochemical, small-molecule microarray, Alexa647 label, 635 nm, artefact control for SMM control protein annotation, primary screen (AID 1127).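 Further: z combines 667 nm emission intensity with signal-to-noise across three replicate slides.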 To be noted: ConA-A647 binding fluorescence, higher = more signal.
Chain of Concanavalin-A (Canavalia ensiformis) (P02866 whole entry, looked up): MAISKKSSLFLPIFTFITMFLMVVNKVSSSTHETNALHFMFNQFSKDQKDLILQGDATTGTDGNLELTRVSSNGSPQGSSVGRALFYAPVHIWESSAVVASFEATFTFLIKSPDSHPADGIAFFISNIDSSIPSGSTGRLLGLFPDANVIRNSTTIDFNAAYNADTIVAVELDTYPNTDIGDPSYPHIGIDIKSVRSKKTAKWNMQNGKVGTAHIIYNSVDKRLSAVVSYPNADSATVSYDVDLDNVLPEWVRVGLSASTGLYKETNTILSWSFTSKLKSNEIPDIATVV
Test [9] is described as follows: compounds binding Alexa647 anti-His antibody – biochemical, small-molecule microarray, 635 nm fluorescence, artefact control for SMM control protein annotation, primary screen (AID 1128).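 Further: score merges feature fluorescence with signal-to-noise for each printed compound spot.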 To be noted: higher = more signal.
The subject of test [10] is Human papillomavirus type 1a E7 protein (residues 1-88). Nature of the test: HPV1a E7 small-molecule binders, primary screen, biochemical, small-molecule microarray, residues 1-88, 635 nm (AID 1129). To be noted: small-molecule microarray binding, fluorescence 635 nm; higher = more signal.
For test [11], the target named is Focal adhesion kinase 1 (Homo sapiens) (UniProt Q05397). Nature of the test: PTK2 protein binding on printed compound slides – biochemical, small-molecule microarray, 635/667 nm fluorescence, BSA, DTT, primary screen (AID 1130).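 Further: composite of spot emission at 667 nm and signal to noise over triplicate slides.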 The settings on record: 635 nm fluorescence, higher = more signal.
Chain of Focal adhesion kinase 1 (Homo sapiens) (Q05397 whole entry, looked up): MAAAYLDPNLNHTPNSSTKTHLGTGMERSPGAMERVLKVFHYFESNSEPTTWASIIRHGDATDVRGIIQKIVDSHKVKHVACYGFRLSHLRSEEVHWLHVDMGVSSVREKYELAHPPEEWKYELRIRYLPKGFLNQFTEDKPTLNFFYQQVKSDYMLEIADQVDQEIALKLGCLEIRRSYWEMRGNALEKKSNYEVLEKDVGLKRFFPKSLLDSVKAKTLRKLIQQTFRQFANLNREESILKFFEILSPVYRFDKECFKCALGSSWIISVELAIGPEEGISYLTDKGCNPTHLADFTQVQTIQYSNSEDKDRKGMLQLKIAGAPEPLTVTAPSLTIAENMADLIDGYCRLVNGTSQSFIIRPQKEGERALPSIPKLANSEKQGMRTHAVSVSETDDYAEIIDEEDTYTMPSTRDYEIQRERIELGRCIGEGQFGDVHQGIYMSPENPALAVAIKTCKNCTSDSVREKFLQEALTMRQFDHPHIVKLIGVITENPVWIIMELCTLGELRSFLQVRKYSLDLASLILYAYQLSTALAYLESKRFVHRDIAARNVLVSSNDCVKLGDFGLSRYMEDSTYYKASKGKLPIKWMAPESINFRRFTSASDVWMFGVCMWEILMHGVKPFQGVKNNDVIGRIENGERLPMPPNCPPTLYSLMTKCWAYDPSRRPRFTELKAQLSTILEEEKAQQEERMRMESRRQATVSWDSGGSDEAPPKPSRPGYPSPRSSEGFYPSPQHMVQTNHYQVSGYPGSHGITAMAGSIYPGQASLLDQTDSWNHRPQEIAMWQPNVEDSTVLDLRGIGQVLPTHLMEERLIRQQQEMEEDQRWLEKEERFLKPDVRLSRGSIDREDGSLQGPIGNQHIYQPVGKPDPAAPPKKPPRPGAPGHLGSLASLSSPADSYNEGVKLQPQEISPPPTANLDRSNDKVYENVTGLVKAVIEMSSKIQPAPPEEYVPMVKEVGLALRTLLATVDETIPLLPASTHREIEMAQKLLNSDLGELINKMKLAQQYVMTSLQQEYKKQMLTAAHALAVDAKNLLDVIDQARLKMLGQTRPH
Test [12] relates to Fibrinogen (Alexa647-labelled). Put plainly: Alexa647-fibrinogen binding to printed small molecules – biochemical, small-molecule microarray, 635/667 nm fluorescence, artefact control for SMM control-protein annotation, profiling panel (AID 1131).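 Further: z-score merges 667 nm fluorescence with per-spot signal-to-noise over triplicate slides.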 The settings on record: fibrinogen-A647 binding fluorescence, higher = more signal.
The target of test [13] is Follistatin (Homo sapiens) (UniProt P19883). Put plainly: FST protein binding to printed compounds – biochemical, small-molecule microarray, 635/667 nm fluorescence, primary screen (AID 1132). The settings on record: 635 nm fluorescence, higher = more signal.
Chain of Follistatin (Homo sapiens) (P19883 whole entry, looked up): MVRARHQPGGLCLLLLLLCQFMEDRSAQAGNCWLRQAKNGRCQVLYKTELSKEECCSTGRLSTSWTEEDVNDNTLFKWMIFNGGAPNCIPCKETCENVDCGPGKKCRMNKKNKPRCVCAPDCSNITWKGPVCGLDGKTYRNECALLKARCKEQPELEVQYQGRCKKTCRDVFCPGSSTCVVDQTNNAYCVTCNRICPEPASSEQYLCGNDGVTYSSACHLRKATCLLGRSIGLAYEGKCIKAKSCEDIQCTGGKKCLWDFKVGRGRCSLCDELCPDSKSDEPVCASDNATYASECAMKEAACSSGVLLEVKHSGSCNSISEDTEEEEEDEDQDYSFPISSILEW
The target of test [14] is Fibroblast growth factor 2 (Homo sapiens) (UniProt P09038). Nature of the test: basic fibroblast growth factor binding to printed compounds – biochemical, small-molecule microarray, 635/667 nm fluorescence, primary screen (AID 1133). To be noted: FGF2, fluorescence 635/667, higher = more signal.
Chain of Fibroblast growth factor 2 (Homo sapiens) (P09038 whole entry, looked up): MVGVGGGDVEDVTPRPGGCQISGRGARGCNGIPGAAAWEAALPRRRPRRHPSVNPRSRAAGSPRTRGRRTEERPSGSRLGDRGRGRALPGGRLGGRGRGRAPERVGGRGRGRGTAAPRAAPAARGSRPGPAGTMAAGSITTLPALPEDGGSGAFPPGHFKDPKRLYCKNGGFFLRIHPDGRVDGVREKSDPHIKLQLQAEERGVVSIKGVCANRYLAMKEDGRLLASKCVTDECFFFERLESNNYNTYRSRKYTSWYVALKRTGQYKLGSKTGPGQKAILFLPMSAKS
Test [15] can be described thus: JC-1 mitochondrial potential readout, lung cancer cells – cell-based, A549, JC-1 fluorescence, basal, 24 h, 100 nL, profiling panel (AID 1138).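 Further: A549 lung adenocarcinoma cells under basal conditions with no added stimulus; test concentration not given here.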 The settings on record: higher = more signal.
In another test the test system is Lefty1. Put plainly: Lefty1 protein binding to printed compounds – biochemical, small-molecule microarray, 635/667 nm fluorescence, primary screen (AID 1139). To be noted: fluorescence 635/667, higher = more signal.
In test [16] the test system is wheat germ agglutinin (Triticum aestivum), Alexa647-labelled. Nature of the test: Alexa647-WGA lectin binding to printed small molecules – biochemical, small-molecule microarray, 635/667 nm fluorescence, artefact control for SMM control-protein annotation, profiling panel (AID 1140).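 Further: score merges 667 nm feature emission with signal to noise over triplicate slides.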 The settings on record: WGA-A647 binding, 635 nm fluorescence, higher = more signal.

In test [17] the target is Luciferin 4-monooxygenase (Photinus pyralis) (UniProt P08659). Put plainly: inhibition of purified Photinus pyralis luciferase – biochemical, luminescence, purified enzyme, 2006 set, primary screen (AID 1141).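 Further: cell-free assay with purified firefly luciferase at 100 ng per well in PBS; test concentration not given here.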 The settings on record: purified firefly luciferase, SteadyGlo luminescence, 30 min; higher = more signal, called active from +8 up or from −8 down.
Chain of Luciferin 4-monooxygenase (Photinus pyralis) (P08659 whole entry, looked up): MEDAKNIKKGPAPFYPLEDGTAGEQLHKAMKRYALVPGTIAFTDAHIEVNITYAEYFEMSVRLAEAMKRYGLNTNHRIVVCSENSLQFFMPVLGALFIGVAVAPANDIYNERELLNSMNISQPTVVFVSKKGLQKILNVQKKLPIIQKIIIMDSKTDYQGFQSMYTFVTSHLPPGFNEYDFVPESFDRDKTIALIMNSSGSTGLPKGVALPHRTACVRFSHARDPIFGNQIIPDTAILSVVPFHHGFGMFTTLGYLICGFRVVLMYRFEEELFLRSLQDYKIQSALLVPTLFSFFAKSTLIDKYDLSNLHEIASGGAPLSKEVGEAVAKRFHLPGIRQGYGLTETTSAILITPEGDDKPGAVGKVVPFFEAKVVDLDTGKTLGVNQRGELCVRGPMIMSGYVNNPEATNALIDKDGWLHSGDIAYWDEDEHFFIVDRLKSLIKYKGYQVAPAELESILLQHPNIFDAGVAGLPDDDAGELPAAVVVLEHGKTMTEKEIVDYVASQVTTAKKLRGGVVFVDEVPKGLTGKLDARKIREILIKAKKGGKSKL

Activity calls are given as the source filed them.

Chain of Albumin (Bos taurus) (P02769 whole entry, looked up): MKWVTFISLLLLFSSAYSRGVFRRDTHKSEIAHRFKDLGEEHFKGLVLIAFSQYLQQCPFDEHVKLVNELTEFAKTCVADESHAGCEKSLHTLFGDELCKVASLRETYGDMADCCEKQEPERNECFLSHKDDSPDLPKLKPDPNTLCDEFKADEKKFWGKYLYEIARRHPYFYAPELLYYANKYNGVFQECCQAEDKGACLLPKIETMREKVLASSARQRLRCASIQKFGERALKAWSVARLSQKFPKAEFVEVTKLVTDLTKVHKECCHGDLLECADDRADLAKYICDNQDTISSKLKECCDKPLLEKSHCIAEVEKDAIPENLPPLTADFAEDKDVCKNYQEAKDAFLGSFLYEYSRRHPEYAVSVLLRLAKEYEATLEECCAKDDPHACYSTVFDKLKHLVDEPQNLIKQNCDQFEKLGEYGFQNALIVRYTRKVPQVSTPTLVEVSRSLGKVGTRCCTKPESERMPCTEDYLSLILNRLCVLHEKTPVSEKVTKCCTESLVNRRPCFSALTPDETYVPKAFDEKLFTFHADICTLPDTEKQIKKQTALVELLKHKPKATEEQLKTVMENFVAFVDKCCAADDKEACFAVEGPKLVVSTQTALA

For `O=C(CS)NCCCCCNC(=O)[C@@H]1C[C@@H]2C(=O)N[C@@H](Cc3ccccc3)C(=O)N2[C@@H]1c1ccc(O)cc1`, the composite z-score with Albumin (Bos taurus) is -0.814; in test [2] it was -0.0647; in test [3] it was -0.0756; in [4] it was 0.674; in test [5], 1.37; in test [6], 0.154. Moreover, the composite z-score in the test on Sam68 (KHDRBS1) was 1.3; in test [7], 0.617; in [8], 0.874; in test [9], 2.33; in test [10] it was 1.21; in [11], 0.661. Further, the composite z-score in test [12] was -0.0141; in test [13] it was 1.31; in [14], 1.29; in the test with Lefty1, 0.233; in test [16], 0.304. In test [1], the composite Z-score is 0.346 (inactive). In addition, the z-score in [15] is -0.208; in [17], -3.79 (inactive).

Consider `CO[C@@H]1COC(=O)CC=C[C@@H](C)[C@@H]2C=C[C@H](O)[C@@H](COC(=O)CCC[C@H]1C)O2`, for which the composite z-score with Albumin (Bos taurus) is -0.203; in test [2], 0.0319; in test [3], -0.184; in test [4], -0.455; in [5] it was -1.2; in test [6], 0.0206. The composite z-score in the test with Sam68 (KHDRBS1) was 0.0503; in test [7] it was 1.3; in test [8], -0.239; in test [9], 1.59; in test [10], -0.442; in test [11] it was -0.382. For the same compound, the composite z-score is -0.478 in test [12]; 1.06 in test [13]; 1.3 in [14]; 1.08 with Lefty1; -0.0297 in [16]. Further, the composite Z-score in test [1] is 0.135 (inactive). Moreover, the z-score in test [15] is -0.992; in test [17], 0.732 (inactive).

On to `CCc1cccc(NC(=O)O[C@H]2[C@H](OC(=O)Nc3ccc4c(c3)OCO4)[C@@H](OC(=O)Nc3ccc4c(c3)OCO4)[C@@H](OC)O[C@@H]2CO)c1`, for which the composite z-score with Albumin (Bos taurus) was 0.539; in [2], 0.42; in test [3], -0.0714; in test [4] it was 0.645; in test [5] it was 2.42; in test [6], 0.665. Further, the composite z-score with Sam68 (KHDRBS1) was 1.29; in test [7] it was 0.463; in test [8], 0.638; in test [9], 0.646; in [10], 1.25; in [11], -0.106. Moreover, the composite z-score in test [12] turned out to be 0.992; in test [13], 1.03; in [14], 0.528; with Lefty1, 1.36; in test [16], 0.809. The composite Z-score in test [1] is 0.108 (inactive). The z-score in test [15] is -0.321; in [17], -7.34 (inactive).

For `O=C1C2C=CC(C(O)c3ccc([N+](=O)[O-])cc3)N(Nc3ccc([N+](=O)[O-])cc3)C2C(=O)N1c1ccccc1` (stereo not given), the composite z-score in the test with Albumin (Bos taurus) is 0.921; in [2], 0.351; in test [3], 0.0518; in [4], 0.661; in [5], 2.71; in test [6] it was 0.789. In addition, the composite z-score was 1.29 in the test with Sam68 (KHDRBS1); -0.256 in [7]; 1.19 in test [8]; 0.953 in test [9]; 1.24 in test [10]; 0.719 in test [11]. Further, the composite z-score was 0.952 in test [12]; -0.0127 in [13]; -0.519 in test [14]; -0.139 in the test with Lefty1; 1.37 in [16]. Moreover, the composite Z-score in test [1] is 0.373 (inactive). Further, the z-score in test [15] was -1.95; in test [17], 0.319 (inactive).

In the case of `CC(=O)OC[C@H]1O[C@H](CCON=C[C@@H](C)[C@H](OCc2ccccc2)C(C)C)C=C[C@@H]1OC(C)=O`, the composite z-score was 0.0841 with Albumin (Bos taurus); 0.214 in test [2]; -0.0716 in test [3]; -0.249 in test [4]; -0.039 in test [5]; 0.148 in test [6]. The composite z-score in the test with Sam68 (KHDRBS1) was 0.997; in test [7], 0.755; in test [8] it was 0.0066; in [9], -0.508; in test [10], 0.193; in [11], -0.101. Further, the composite z-score in test [12] is 0.797; in test [13], 0.319; in [14], 0.274; in the test on Lefty1, 0.325; in [16], 0.156. Moreover, the composite Z-score in test [1] is -0.313 (inactive). The z-score in [15] was -0.808; in [17] it was 1.26 (inactive).

The values above are taken from PubChem BioAssay.
